# From the supplement of paper PMC8728848
# The entries come from a sample that favours the strongest signals as a whole.
# Legend:
# Assay in all cases: glycan array binding signal (z-score within array); higher = stronger binding
# Conditions in all cases: glycan notation: IUPAC condensed, linker removed
# [1] = biological target: Fuc(a1-2)Gal(b1-3)GlcNAc
# Outline: (§1)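 The binding signal is a Z-score computed within each array. Data were drawn from 3228 arrays in the Consortium for Functional Glycomics database, restricted to those with a known protein sequence. Scores were averaged over arrays of the same protein sequence at different concentrations or buffers, and over linkers, and negative values can be taken as non-binding.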
# [2] = biological target: Fuc(a1-2)Gal(b1-3)GlcNAc6S
# Outline: as §1
# [3] = biological target: Fuc(a1-2)Gal(b1-3)[Fuc(a1-4)]GlcNAc
# Outline: as §1
# [4] = biological target: Fuc(a1-2)Gal6S(b1-3)GlcNAc
# Outline: as §1
# [5] = biological target: Fuc(a1-2)Gal6S(b1-3)GlcNAc6S
# Outline: as §1
# [6] = biological target: Fuc(a1-2)[GalNAc(a1-3)]Gal(b1-3)GlcNAc(b1-3)GalNAc
# Outline: as §1
# [7] = biological target: Fuc(a1-3)[Gal(b1-4)]GlcNAc6S
# Outline: as §1
# [8] = biological target: Fuc(a1-3)[Gal3S(b1-4)]Glc
# Outline: as §1
# [9] = biological target: Fuc(a1-3)[Gal3S(b1-4)]GlcNAc
# Outline: as §1
# [10] = biological target: Gal(a1-3)Gal
# Outline: as §1
# [11] = biological target: Gal(a1-3)Gal(b1-3)GlcNAc(b1-2)Man
# Outline: as §1
# [12] = biological target: Gal(b1-2)Gal
# Outline: as §1
# [13] = biological target: Gal(b1-3)GlcNAc(a1-3)Gal(b1-4)GlcNAc
# Outline: as §1
# [14] = biological target: Gal(b1-3)GlcNAc(b1-2)[Gal(b1-3)GlcNAc(b1-6)]Man(a1-6)[Gal(b1-3)GlcNAc(b1-2)Man(a1-3)]Man(b1-4)GlcNAc(b1-4)GlcNAc
# Outline: as §1
# [15] = biological target: Gal(b1-3)GlcNAc(b1-3)Gal(b1-4)Glc
# Outline: as §1
# [16] = biological target: Gal(b1-3)GlcNAc(b1-3)Gal(b1-4)GlcNAc(b1-2)[Gal(b1-3)GlcNAc(b1-3)Gal(b1-4)GlcNAc(b1-6)]Man(a1-6)[Gal(b1-3)GlcNAc(b1-3)Gal(b1-4)GlcNAc(b1-2)Man(a1-3)]Man(b1-4)GlcNAc(b1-4)[Fuc(a1-6)]GlcNAc
# Outline: as §1
# [17] = biological target: Gal(b1-4)GlcNAc(b1-2)Man(a1-3)[Gal(b1-4)GlcNAc(b1-2)Man(a1-6)][GlcNAc(b1-4)]Man(b1-4)GlcNAc(b1-4)[Fuc(a1-6)]GlcNAc
# Outline: as §1
# [18] = biological target: Gal(b1-4)GlcNAc(b1-3)Gal(b1-4)GlcNAc(b1-3)Gal(b1-4)GlcNAc
# Outline: as §1
# [19] = biological target: Gal(b1-4)GlcNAc(b1-3)Gal(b1-4)GlcNAc(b1-3)Gal(b1-4)GlcNAc(b1-3)Gal(b1-4)GlcNAc(b1-3)Gal(b1-4)GlcNAc(b1-2)Man(a1-3)[Gal(b1-4)GlcNAc(b1-3)Gal(b1-4)GlcNAc(b1-3)Gal(b1-4)GlcNAc(b1-3)Gal(b1-4)GlcNAc(b1-3)Gal(b1-4)GlcNAc(b1-2)Man(a1-6)]Man(b1-4)GlcNAc(b1-4)GlcNAc
# Outline: as §1
# [20] = biological target: Gal(b1-4)GlcNAc(b1-6)Gal(b1-4)GlcNAc
# Outline: as §1
# [21] = biological target: Gal6S(b1-3)GlcNAc
# Outline: as §1
# [22] = biological target: GalNAc(b1-4)GlcNAc
# Outline: as §1
# [23] = biological target: GalNAc(b1-4)GlcNAc(b1-2)Man
# Outline: as §1
# [24] = biological target: GalNAc(b1-4)GlcNAc(b1-3)GalNAc(b1-4)GlcNAc
# Outline: as §1
# [25] = biological target: GalNAc4S6S(b1-4)GlcNAc
# Outline: as §1
# [26] = biological target: Glc(a1-4)Glc(a1-4)Glc(a1-4)Glc
# Outline: as §1
# [27] = biological target: Glc(a1-6)Glc(a1-6)Glc(a1-6)Glc
# Outline: as §1
# [28] = biological target: Glc(b1-6)Glc
# Outline: as §1
# [29] = biological target: GlcNAc(a1-4)Gal(b1-4)GalNAc
# Outline: as §1
# [30] = biological target: GlcNAc(a1-4)Gal(b1-4)GlcNAc
# Outline: as §1
# [31] = biological target: GlcNAc(a1-4)Gal(b1-4)GlcNAc(b1-3)Gal(b1-4)GlcNAc
# Outline: as §1
# [32] = biological target: GlcNAc(b1-2)[GlcNAc(b1-4)]Man(a1-3)[GlcNAc(b1-4)][GlcNAc(b1-2)[GlcNAc(b1-6)]Man(a1-6)]Man(b1-4)GlcNAc(b1-4)[Fuc(a1-6)]GlcNAc
# Outline: as §1
# [33] = biological target: GlcNAc(b1-3)Fuc
# Outline: as §1
# [34] = biological target: GlcNAc(b1-3)Gal(b1-4)Glc
# Outline: as §1
# [35] = biological target: GlcNAc(b1-3)Gal(b1-4)GlcNAc(b1-3)Gal(b1-4)GlcNAc(b1-2)Man(a1-3)[GlcNAc(b1-3)Gal(b1-4)GlcNAc(b1-3)Gal(b1-4)GlcNAc(b1-2)Man(a1-6)]Man(b1-4)GlcNAc(b1-4)GlcNAc
# Outline: as §1
# [36] = biological target: GlcNAc(b1-3)Gal(b1-4)GlcNAc(b1-3)Gal(b1-4)GlcNAc(b1-3)Gal(b1-4)GlcNAc(b1-3)Gal(b1-4)GlcNAc(b1-2)Man(a1-3)[GlcNAc(b1-3)Gal(b1-4)GlcNAc(b1-3)Gal(b1-4)GlcNAc(b1-3)Gal(b1-4)GlcNAc(b1-3)Gal(b1-4)GlcNAc(b1-2)Man(a1-6)]Man(b1-4)GlcNAc(b1-4)[Fuc(a1-6)]GlcNAc
# Outline: as §1
# [37] = biological target: GlcNAc(b1-3)Gal(b1-4)GlcNAc(b1-3)Gal(b1-4)GlcNAc(b1-3)Gal(b1-4)GlcNAc(b1-3)Gal(b1-4)GlcNAc(b1-2)[GlcNAc(b1-3)Gal(b1-4)GlcNAc(b1-3)Gal(b1-4)GlcNAc(b1-3)Gal(b1-4)GlcNAc(b1-3)Gal(b1-4)GlcNAc(b1-6)]Man(a1-6)[GlcNAc(b1-3)Gal(b1-4)GlcNAc(b1-3)Gal(b1-4)GlcNAc(b1-3)Gal(b1-4)GlcNAc(b1-3)Gal(b1-4)GlcNAc(b1-2)Man(a1-3)]Man(b1-4)GlcNAc(b1-4)[Fuc(a1-6)]GlcNAc
# Outline: as §1
# [38] = biological target: GlcNAc(b1-3)Gal(b1-4)GlcNAc(b1-3)[GlcNAc(b1-3)Gal(b1-4)GlcNAc(b1-3)]GalNAc
# Outline: as §1
# [39] = biological target: Kdn(a2-3)Gal(b1-4)GlcNAc
# Outline: as §1
# [40] = biological target: Man(a1-2)Man(a1-2)Man(a1-3)Man
# Outline: as §1
# [41] = biological target: Neu5Ac(a2-3)Gal(b1-3)GlcNAc(b1-3)Gal(b1-4)GlcNAc
# Outline: as §1
# [42] = biological target: Neu5Ac(a2-3)Gal(b1-3)GlcNAc(b1-3)GalNAc
# Outline: as §1
# [43] = biological target: Neu5Ac(a2-6)Gal(b1-4)GlcNAc(b1-2)Man
# Outline: as §1
# [44] = biological target: Neu5Ac(a2-6)Gal(b1-4)GlcNAc(b1-3)Gal(b1-4)GlcNAc
# Outline: as §1
# [45] = biological target: Neu5Ac(a2-8)Neu5Ac(a2-3)[Gal(b1-3)GalNAc(b1-4)]Gal(b1-4)Glc
# Outline: as §1
# [46] = biological target: Neu5Gc(b2-6)Gal(b1-4)GlcNAc
# Outline: as §1
binder,measurement,setting,value
"Pa IMPa (Pseudomonas aeruginosa), Q9I5W4 (protein) MSLSTTAFPSLQGENMSRSPIPRHRALLAGFCLAGALSAQAATQEEILDAALVSGDSSQLTDSHLVALRLQQQVERIRQTRTQLLDGLYQNLSQAYDPGAASMWVLPANPDNTLPFLIGDKGRVLASLSLEAGGRGLAYGTNVLTQLSGTNAAHAPLLKRAVQWLVNGDPGAATAKDFKVSVVGVDKTAALNGLKSAGLQPADAACNALTDASCASTSKLLVLGNGASAASLSATVRARLQAGLPILFVHTNGWNQSSTGQQILAGLGLQEGPYGGNYWDKDRVPSSRTRTRSVELGGAYGQDPALVQQIVDGSWRTDYDWSKCTSYVGRTTCDDVPGLSDFSKRVDVLKGALDAYNQKAQNLFALPGTTSLRLWLLWADAVRQNIRYPMDKAADTARFQETFVADAIVGYVREAGAAQKELGSYAGQRQQSMPVSGSEETLTLTLPSAQGFTAIGRMAAPGKRLSIRIEDAGQASLAVGLNTQRIGSTRLWNTRQYDRPRFLKSPDIKLQANQSVALVSPYGGLLQLVYSGATPGQTVTVKVTGAASQPFLDIQPGEDSSQAIADFIQALDADKADWLEIRSGSVEVHAKVEKVRGSIDKDYGGDVQRFIRELNEVFIDDAYTLAGFAIPNQAKTPAIQQECAARGWDCDSETLHKLPGTQHINVDQYAQCGGGCSGNPYDQTWGLNPRGWGESHELGHNLQVNRLKVYGGRSGEISNQIFPLHKDWRVLREFGQNLDDTRVNYRNAYNLIVAGRAEADPLAGVYKRLWEDPGTYALNGERMAFYTQWVHYWADLKNDPLQGWDIWTLLYLHQRQVDKSDWDANKAALGYGTYAQRPGNSGDASSTDGNDNLLLGLSWLTQRDQRPTFALWGIRTSAAAQAQVAAYGFAEQPAFFYANNRTNEYSTVKLLDMSQGSPAWPFP",glycan array binding signal (z-score),[1],-0.318
same,glycan array binding signal (z-score),[2],-0.327
same,glycan array binding signal (z-score),[3],-0.558
same,glycan array binding signal (z-score),[4],0.048
same,glycan array binding signal (z-score),[5],2.91
same,glycan array binding signal (z-score),[6],-0.411
same,glycan array binding signal (z-score),[7],-0.132
same,glycan array binding signal (z-score),[8],-0.077
same,glycan array binding signal (z-score),[9],-0.278
same,glycan array binding signal (z-score),[10],0.105
same,glycan array binding signal (z-score),[11],-0.472
same,glycan array binding signal (z-score),[12],0.524
same,glycan array binding signal (z-score),[13],1.27
same,glycan array binding signal (z-score),[14],-0.438
same,glycan array binding signal (z-score),[15],0.215
same,glycan array binding signal (z-score),[16],0.004
same,glycan array binding signal (z-score),[17],-0.448
same,glycan array binding signal (z-score),[18],-0.198
same,glycan array binding signal (z-score),[19],10.7
same,glycan array binding signal (z-score),[20],-0.112
same,glycan array binding signal (z-score),[21],1.34
same,glycan array binding signal (z-score),[22],-0.367
same,glycan array binding signal (z-score),[23],0.357
same,glycan array binding signal (z-score),[24],-0.197
same,glycan array binding signal (z-score),[25],1.48
same,glycan array binding signal (z-score),[26],0.634
same,glycan array binding signal (z-score),[27],0.853
same,glycan array binding signal (z-score),[28],-0.442
same,glycan array binding signal (z-score),[29],0.088
same,glycan array binding signal (z-score),[30],3.49
same,glycan array binding signal (z-score),[31],-0.321
same,glycan array binding signal (z-score),[32],1.41
same,glycan array binding signal (z-score),[33],1.37
same,glycan array binding signal (z-score),[34],-0.08
same,glycan array binding signal (z-score),[35],-0.305
same,glycan array binding signal (z-score),[36],7.78
same,glycan array binding signal (z-score),[37],0.125
same,glycan array binding signal (z-score),[38],17.5
same,glycan array binding signal (z-score),[39],-0.467
same,glycan array binding signal (z-score),[40],-0.474
same,glycan array binding signal (z-score),[41],0.474
same,glycan array binding signal (z-score),[42],0.273
same,glycan array binding signal (z-score),[43],-0.409
same,glycan array binding signal (z-score),[44],-0.371
same,glycan array binding signal (z-score),[45],-0.007
same,glycan array binding signal (z-score),[46],-0.305
